Common to all, as to test: DAPPL (digital affinity profiling via proximity ligation, sequencing); 10 mM Tris-HCl pH 7.5, 50 mM NaCl, 1 mM DTT, 4% glycerol, room temperature, 30 min; GST-TFs on glutathione beads, 16-mer random dsDNA library, 0.1% formaldehyde crosslink after washing; high values mean tight binding
One assay addresses T1, FEV (Homo sapiens, UniProt Q99581 1-238).
T1 sequence: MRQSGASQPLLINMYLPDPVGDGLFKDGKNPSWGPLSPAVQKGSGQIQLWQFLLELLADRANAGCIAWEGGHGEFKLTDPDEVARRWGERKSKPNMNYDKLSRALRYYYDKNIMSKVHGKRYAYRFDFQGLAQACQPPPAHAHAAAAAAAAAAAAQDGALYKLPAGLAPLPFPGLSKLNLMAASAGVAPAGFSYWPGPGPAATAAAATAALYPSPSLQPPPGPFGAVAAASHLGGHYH
The following applies: protein: recombinant; tags: N-terminal GST; dsDNA, one strand shown. Put shortly: (§1)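 A tag-only sample was pooled with DNA-barcoded human transcription factors that had been expressed in yeast as GST fusions and captured on glutathione beads. The pools were incubated for 30 min at room temperature with 200 nmole of a random double-stranded 16-mer DNA library in Tris/NaCl/DTT/glycerol buffer, then washed, crosslinked with 0.1% formaldehyde, proximity-ligated (BsaI/T4 ligase, 1 h, 37 °C), PCR-amplified and sequenced on an Illumina NextSeq500. Binding signal is each hexamer's read frequency for a factor divided by its frequency for the tag-only sample.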

The next assay deals with ETV5 (Homo sapiens, UniProt P41161 1-510). The note with it: protein: recombinant; tags: N-terminal GST; dsDNA, one strand shown. Put shortly:
as §1

A further assay has as its target HSF1 (Homo sapiens, UniProt Q00613 1-529). The note with it: protein: recombinant; tags: N-terminal GST; chain copies: 3; dsDNA, one strand shown. The essentials: as §1
The target in a further assay is T2, SPIC (Homo sapiens, UniProt Q8N5J4 1-248).
T2 sequence: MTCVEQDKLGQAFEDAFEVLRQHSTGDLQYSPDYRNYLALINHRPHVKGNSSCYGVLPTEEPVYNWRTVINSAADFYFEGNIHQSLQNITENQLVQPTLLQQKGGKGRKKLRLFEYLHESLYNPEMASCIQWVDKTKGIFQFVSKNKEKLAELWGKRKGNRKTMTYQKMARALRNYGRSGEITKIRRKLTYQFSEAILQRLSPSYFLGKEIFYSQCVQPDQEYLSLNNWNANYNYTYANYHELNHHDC
The following applies: protein: recombinant; tags: N-terminal GST; dsDNA, one strand shown. Put shortly: as §1

For another assay, the target named is ELF4 (Homo sapiens, UniProt Q99607 1-663). The note with it: protein: recombinant; tags: N-terminal GST; dsDNA, one strand shown. Put shortly: as §1
Sequence of ELF4 (Q99607 whole entry): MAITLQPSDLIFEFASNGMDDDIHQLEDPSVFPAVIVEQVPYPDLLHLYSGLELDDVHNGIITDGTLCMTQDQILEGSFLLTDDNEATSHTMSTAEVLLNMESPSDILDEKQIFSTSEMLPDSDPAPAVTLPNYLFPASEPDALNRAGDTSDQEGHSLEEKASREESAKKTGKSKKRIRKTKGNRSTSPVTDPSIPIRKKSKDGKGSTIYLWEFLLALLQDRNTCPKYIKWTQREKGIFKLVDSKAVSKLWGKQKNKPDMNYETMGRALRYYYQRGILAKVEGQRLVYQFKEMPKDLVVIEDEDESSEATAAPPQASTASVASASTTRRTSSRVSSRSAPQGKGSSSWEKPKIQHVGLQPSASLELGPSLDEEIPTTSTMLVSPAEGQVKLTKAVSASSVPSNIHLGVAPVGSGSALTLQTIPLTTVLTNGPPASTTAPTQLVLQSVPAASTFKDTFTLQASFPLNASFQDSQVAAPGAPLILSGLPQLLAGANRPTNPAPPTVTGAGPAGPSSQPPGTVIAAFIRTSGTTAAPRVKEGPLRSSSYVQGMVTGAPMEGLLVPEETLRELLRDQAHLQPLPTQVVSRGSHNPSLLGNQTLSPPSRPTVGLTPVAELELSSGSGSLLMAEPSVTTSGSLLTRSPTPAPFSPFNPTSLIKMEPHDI
The next assay deals with T3, ELK4 (Homo sapiens, UniProt P28324-2 1-405).
T3 sequence: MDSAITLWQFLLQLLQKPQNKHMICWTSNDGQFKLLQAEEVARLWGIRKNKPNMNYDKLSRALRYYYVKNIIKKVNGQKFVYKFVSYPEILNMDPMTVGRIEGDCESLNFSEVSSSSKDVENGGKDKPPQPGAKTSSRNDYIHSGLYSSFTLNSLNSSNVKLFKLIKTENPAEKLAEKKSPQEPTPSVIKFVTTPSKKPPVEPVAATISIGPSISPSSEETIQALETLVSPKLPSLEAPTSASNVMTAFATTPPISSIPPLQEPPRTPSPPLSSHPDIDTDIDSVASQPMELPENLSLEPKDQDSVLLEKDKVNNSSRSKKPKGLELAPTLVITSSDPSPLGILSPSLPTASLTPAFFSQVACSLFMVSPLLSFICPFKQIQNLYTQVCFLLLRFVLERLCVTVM
The following applies: protein: recombinant; tags: N-terminal GST; dsDNA, one strand shown. The essentials: as §1

For the next assay, the target named is T4, ETV2 (Homo sapiens, UniProt O00321 1-342).
T4 sequence: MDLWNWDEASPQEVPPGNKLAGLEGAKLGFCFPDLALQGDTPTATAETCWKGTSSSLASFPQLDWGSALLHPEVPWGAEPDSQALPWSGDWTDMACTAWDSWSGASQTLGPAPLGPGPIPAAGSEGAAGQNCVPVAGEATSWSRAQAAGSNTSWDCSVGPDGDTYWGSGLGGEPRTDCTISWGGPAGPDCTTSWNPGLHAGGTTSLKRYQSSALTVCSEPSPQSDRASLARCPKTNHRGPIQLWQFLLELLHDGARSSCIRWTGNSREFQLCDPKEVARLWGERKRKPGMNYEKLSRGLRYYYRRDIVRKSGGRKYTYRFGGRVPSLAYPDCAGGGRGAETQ
The following applies: protein: recombinant; tags: N-terminal GST; dsDNA, one strand shown. The essentials: as §1

The next assay concerns the target T5, ELF3 (Homo sapiens, UniProt P78545 1-371).
T5 sequence: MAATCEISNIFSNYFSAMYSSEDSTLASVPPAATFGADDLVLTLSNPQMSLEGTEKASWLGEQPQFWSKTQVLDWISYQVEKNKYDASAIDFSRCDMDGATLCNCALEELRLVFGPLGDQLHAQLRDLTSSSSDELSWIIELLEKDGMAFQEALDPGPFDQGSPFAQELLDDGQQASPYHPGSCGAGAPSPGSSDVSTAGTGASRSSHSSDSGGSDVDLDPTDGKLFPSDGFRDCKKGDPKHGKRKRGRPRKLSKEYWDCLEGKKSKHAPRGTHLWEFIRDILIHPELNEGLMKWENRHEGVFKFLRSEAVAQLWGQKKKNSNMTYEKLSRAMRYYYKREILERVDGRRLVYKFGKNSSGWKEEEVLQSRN
The following applies: protein: recombinant; tags: N-terminal GST; dsDNA, one strand shown. Put shortly: as §1

A further assay has as its target CRX (Homo sapiens, UniProt O43186 1-299). The note with it: protein: recombinant; tags: N-terminal GST; dsDNA, one strand shown. Put shortly: as §1
A further assay addresses ETV1 (Homo sapiens, UniProt P50549 1-477). The note with it: protein: recombinant; tags: N-terminal GST; dsDNA, one strand shown. Put shortly:
as §1

The target in another assay is T6, ERF (Homo sapiens, UniProt P50548 1-548).
T6 sequence: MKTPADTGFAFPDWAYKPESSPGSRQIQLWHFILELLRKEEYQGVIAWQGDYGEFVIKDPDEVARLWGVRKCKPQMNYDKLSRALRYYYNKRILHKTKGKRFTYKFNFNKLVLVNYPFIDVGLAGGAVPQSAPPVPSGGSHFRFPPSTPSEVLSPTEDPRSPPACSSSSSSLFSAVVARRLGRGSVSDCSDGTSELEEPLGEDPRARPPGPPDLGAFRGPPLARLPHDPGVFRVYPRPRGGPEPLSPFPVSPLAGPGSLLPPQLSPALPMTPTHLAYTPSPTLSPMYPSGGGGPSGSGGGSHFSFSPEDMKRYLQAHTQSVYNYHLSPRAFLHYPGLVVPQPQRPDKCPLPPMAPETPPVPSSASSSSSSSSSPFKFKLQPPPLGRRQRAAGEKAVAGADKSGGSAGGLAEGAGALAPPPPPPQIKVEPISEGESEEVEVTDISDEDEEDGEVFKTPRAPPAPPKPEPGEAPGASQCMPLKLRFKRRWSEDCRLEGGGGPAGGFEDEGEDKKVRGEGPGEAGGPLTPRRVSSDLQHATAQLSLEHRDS
The note with it: protein: recombinant; tags: N-terminal GST; dsDNA, one strand shown. The essentials: as §1

The next assay addresses T7, ETV3L (Homo sapiens, UniProt Q6ZN32 1-361).
T7 sequence: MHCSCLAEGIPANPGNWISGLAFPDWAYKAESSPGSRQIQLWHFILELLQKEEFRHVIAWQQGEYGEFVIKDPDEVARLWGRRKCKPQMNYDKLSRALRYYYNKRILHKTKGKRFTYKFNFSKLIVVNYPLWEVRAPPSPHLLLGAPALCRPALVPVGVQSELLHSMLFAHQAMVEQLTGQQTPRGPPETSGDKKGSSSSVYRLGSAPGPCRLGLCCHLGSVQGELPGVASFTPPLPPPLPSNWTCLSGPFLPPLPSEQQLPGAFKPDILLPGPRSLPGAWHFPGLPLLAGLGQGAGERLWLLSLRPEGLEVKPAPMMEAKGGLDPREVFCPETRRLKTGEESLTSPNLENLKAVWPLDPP
The note with it: protein: recombinant; tags: N-terminal GST; dsDNA, one strand shown. Put shortly:
as §1

The target in another assay is T8, ETS2 (Homo sapiens, UniProt P15036 1-469).
T8 sequence: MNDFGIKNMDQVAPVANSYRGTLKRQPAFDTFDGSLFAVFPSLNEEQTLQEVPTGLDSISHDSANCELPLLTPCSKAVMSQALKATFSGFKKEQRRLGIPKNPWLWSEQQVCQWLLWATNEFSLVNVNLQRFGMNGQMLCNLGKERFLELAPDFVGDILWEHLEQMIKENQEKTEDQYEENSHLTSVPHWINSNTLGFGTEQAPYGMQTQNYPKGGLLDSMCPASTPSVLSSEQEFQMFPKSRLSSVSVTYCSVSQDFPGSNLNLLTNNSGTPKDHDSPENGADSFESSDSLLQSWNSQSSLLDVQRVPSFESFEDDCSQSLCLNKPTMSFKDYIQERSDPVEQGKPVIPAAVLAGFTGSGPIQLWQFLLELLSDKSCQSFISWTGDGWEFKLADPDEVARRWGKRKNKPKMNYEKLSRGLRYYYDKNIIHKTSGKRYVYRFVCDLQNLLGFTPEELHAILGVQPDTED
The following applies: protein: recombinant; tags: N-terminal GST; dsDNA, one strand shown. Put shortly:
as §1

For a further assay, the target named is T9, SPDEF (Homo sapiens, UniProt O95238 1-335).
T9 sequence: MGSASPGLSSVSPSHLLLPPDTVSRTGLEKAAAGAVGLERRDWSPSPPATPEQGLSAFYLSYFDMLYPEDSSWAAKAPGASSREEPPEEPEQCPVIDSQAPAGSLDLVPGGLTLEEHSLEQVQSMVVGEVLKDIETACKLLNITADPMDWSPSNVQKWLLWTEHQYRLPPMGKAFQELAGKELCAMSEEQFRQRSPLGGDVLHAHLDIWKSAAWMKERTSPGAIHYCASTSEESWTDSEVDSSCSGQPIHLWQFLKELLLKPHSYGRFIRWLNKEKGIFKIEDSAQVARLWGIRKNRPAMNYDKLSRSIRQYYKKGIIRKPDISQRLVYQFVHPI
The following applies: protein: recombinant; tags: N-terminal GST; dsDNA, one strand shown. The essentials: as §1

The target of the next assay is T10, ETV7 (Homo sapiens, UniProt Q9Y603 1-341).
T10 sequence: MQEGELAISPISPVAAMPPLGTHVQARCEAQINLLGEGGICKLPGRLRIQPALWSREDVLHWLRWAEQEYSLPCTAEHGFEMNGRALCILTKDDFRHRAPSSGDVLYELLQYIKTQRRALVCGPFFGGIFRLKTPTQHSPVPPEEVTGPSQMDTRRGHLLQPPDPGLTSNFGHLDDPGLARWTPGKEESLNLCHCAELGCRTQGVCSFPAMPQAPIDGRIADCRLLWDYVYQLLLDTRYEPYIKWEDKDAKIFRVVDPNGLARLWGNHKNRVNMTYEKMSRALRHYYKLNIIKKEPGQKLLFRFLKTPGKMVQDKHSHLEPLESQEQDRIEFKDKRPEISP
The following applies: protein: recombinant; tags: N-terminal GST; dsDNA, one strand shown. The essentials:
as §1

For another assay, the target named is T11, ELF5 (Homo sapiens, UniProt Q9UKW6-2 1-255).
T11 sequence: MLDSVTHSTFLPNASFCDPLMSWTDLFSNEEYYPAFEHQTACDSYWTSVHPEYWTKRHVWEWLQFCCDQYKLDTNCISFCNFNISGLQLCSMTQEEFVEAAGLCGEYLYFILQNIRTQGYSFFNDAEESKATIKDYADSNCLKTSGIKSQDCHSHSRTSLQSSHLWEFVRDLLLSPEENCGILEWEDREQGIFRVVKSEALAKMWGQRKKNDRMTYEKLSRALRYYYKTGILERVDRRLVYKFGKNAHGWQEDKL
The following applies: protein: recombinant; tags: N-terminal GST; dsDNA, one strand shown. The essentials:
as §1

A further assay has as its target T12, ETV3 (Homo sapiens, UniProt P41162-2 1-143).
T12 sequence: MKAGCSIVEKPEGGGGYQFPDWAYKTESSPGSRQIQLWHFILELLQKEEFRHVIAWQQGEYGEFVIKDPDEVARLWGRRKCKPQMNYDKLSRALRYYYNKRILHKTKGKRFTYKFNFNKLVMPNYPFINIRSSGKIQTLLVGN
The following applies: protein: recombinant; tags: N-terminal GST; dsDNA, one strand shown. The essentials: as §1

In a further assay the target is ETV6 (Homo sapiens, UniProt P41212 1-452). The following applies: protein: recombinant; tags: N-terminal GST; dsDNA, one strand shown. The essentials: as §1
Sequence of ETV6 (P41212 whole entry): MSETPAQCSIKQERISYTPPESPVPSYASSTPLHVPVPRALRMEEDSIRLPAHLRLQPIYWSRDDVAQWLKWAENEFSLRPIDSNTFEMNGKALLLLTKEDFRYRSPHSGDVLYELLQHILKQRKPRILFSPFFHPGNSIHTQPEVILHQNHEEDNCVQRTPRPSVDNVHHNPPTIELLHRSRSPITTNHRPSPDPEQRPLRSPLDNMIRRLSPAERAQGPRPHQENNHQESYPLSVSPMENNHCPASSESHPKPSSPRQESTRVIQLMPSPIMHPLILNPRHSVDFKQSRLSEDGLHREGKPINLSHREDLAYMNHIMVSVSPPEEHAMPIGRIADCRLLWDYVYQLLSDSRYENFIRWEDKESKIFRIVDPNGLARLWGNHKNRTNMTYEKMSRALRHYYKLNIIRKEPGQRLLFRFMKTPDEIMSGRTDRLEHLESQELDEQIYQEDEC

Sequence of HSF1 (Q00613 whole entry): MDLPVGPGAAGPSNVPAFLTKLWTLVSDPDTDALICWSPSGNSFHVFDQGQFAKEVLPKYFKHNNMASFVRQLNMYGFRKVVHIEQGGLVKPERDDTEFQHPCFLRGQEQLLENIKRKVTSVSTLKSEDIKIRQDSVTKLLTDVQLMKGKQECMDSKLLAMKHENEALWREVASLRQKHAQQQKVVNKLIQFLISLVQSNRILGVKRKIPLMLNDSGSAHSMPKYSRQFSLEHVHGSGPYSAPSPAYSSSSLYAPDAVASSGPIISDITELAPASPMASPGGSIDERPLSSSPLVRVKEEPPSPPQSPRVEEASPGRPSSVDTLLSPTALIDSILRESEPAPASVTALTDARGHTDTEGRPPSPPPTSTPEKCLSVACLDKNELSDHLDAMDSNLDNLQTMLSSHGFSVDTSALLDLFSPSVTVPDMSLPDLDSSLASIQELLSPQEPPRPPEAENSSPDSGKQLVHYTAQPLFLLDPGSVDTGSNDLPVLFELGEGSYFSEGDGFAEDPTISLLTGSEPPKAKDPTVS
Sequence of ETV1 (P50549 whole entry): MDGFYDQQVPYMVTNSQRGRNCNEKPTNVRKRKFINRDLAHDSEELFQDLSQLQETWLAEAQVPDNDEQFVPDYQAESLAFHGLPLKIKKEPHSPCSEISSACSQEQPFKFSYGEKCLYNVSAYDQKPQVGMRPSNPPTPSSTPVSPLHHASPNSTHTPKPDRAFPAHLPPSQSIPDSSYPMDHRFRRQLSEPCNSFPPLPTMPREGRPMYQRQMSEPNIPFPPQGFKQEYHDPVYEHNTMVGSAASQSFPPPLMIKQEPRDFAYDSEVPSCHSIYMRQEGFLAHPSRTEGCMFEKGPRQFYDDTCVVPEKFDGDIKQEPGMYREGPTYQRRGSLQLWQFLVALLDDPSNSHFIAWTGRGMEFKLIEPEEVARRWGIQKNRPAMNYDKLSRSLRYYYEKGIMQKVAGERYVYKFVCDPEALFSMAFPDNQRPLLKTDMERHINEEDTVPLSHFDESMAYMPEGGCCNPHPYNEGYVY
Sequence of ETV5 (P41161 whole entry): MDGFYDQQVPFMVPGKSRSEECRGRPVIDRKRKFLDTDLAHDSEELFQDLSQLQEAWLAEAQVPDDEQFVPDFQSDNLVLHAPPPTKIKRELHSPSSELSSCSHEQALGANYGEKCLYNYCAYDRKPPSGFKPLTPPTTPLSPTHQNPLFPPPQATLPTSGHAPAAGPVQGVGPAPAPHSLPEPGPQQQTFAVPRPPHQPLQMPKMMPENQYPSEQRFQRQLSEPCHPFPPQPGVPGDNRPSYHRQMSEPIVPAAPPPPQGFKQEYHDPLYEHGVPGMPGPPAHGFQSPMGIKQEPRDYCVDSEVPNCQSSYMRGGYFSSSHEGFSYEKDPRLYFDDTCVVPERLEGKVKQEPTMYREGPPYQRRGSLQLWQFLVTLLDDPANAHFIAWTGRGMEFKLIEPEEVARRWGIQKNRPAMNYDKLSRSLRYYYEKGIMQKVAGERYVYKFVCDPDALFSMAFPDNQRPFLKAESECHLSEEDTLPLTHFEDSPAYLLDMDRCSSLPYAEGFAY
Sequence of CRX (O43186 whole entry): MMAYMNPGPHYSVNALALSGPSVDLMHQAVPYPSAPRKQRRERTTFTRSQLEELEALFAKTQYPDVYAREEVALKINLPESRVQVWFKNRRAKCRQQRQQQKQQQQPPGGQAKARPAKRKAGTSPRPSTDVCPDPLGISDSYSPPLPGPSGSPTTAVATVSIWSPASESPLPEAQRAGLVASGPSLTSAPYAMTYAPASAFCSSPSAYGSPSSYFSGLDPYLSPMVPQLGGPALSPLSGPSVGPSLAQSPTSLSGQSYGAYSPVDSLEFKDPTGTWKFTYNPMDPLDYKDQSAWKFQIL

TCTTGA: the binding signal with FEV was 1.3 fold enrichment (6-mer frequency, TF over GST control); with ETV5 it was 1.14 fold enrichment (6-mer frequency, TF over GST control); with HSF1, 1.61 fold enrichment (6-mer frequency, TF over GST control); with SPIC, 1.21 fold enrichment (6-mer frequency, TF over GST control); in the assay with ELF4 it was 1.33 fold enrichment (6-mer frequency, TF over GST control); with ELK4, 1.4 fold enrichment (6-mer frequency, TF over GST control). For the same sequence, the binding signal in the assay with ETV2 was 1.2 fold enrichment (6-mer frequency, TF over GST control); in the assay with ELF3, 1.19 fold enrichment (6-mer frequency, TF over GST control); with CRX, 1.44 fold enrichment (6-mer frequency, TF over GST control); in the assay with ETV1, 1.17 fold enrichment (6-mer frequency, TF over GST control); in the assay with ERF, 1.49 fold enrichment (6-mer frequency, TF over GST control); with ETV3L it was 1.32 fold enrichment (6-mer frequency, TF over GST control). The binding signal with ETS2 was 1.28 fold enrichment (6-mer frequency, TF over GST control); with SPDEF, 1.25 fold enrichment (6-mer frequency, TF over GST control); with ETV7, 1.22 fold enrichment (6-mer frequency, TF over GST control); with ELF5, 1.3 fold enrichment (6-mer frequency, TF over GST control); in the assay with ETV3, 1.18 fold enrichment (6-mer frequency, TF over GST control); in the assay with ETV6 it was 1.24 fold enrichment (6-mer frequency, TF over GST control).

(Values after publication PMC7862700, “An all-to-all approach to the identification of sequence-specific readers for epigenetic DNA modifications on cytosine”.)
